# Reference: the supplement of paper PMC12282887
# ± gives the standard deviation of the averaged measurements.
# Legend:
# Assay in all cases: promoter activity interaction Z-score (Lux/OD deviation from empty-vector control); higher = stronger promoter induction by the compound
# [1] = tested on: E. coli BW25113 acrABp lux reporter
# In short: (§1)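 Low-copy luxCDABE promoter reporters were carried by E. coli BW25113, either wild type or lacking one of three genes, grown in 40 µl LB Lennox in 384-well plates at 37°C. Each compound was run at four 1:2 dilutions in biological duplicates, with OD600 and luminescence read every 30 min for 12 h. Integration used 0–8 h for wild type and 1–9 h for deletion strains, and wells under 10% of the median growth value were removed. Luminescence normalised to growth was fitted against a control, and the Z-transformed residual is the score.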
# [2] = tested on: E. coli BW25113 marRABp lux reporter
# In short: as §1
# [3] = tested on: E. coli BW25113 micFp lux reporter
# In short: as §1
# [4] = tested on: E. coli BW25113 ompFp lux reporter
# In short: as §1
# [5] = tested on: E. coli BW25113 robp lux reporter
# In short: as §1
# [6] = tested on: E. coli BW25113 soxSp lux reporter
# In short: as §1
# [7] = tested on: E. coli BW25113 tolCp lux reporter
# In short: as §1
# [8] = 0.034 µg/ml, genetic background: wild type
# [9] = 0.034 µg/ml, genetic background: ΔmarA
# [10] = 0.034 µg/ml, genetic background: Δrob
# [11] = 0.034 µg/ml, genetic background: ΔsoxS
# [12] = 0.067 µg/ml, genetic background: wild type
# [13] = 0.067 µg/ml, genetic background: ΔmarA
# [14] = 0.067 µg/ml, genetic background: Δrob
# [15] = 0.067 µg/ml, genetic background: ΔsoxS
# [16] = 0.13 µg/ml, genetic background: wild type
# [17] = 0.13 µg/ml, genetic background: ΔmarA
# [18] = 0.13 µg/ml, genetic background: Δrob
# [19] = 0.13 µg/ml, genetic background: ΔsoxS
# [20] = 0.27 µg/ml, genetic background: wild type
# [21] = 0.27 µg/ml, genetic background: ΔmarA
# [22] = 0.27 µg/ml, genetic background: Δrob
# [23] = 0.27 µg/ml, genetic background: ΔsoxS
smiles,measurement,setting,value
CCN1CCN(C(=O)N[C@@H](C(=O)N[C@@H]2C(=O)N3[C@@H]2SC(C)(C)[C@@H]3C(=O)O)c2ccccc2)C(=O)C1=O [Piperacillin],promoter activity interaction Z-score,[1]; [8],-0.232 ± 0.0098
same,promoter activity interaction Z-score,[1]; [9],-0.0362 ± 0.011
same,promoter activity interaction Z-score,[1]; [10],0.0917 ± 0.12
same,promoter activity interaction Z-score,[1]; [11],-0.171 ± 0.35
same,promoter activity interaction Z-score,[1]; [12],-0.00951 ± 0.16
same,promoter activity interaction Z-score,[1]; [13],-0.975 ± 0.12
same,promoter activity interaction Z-score,[1]; [14],-0.296 ± 0.13
same,promoter activity interaction Z-score,[1]; [15],0.0579 ± 0.55
same,promoter activity interaction Z-score,[1]; [16],-0.124 ± 0.2
same,promoter activity interaction Z-score,[1]; [17],0.866 ± 1.5
same,promoter activity interaction Z-score,[1]; [18],0.0632 ± 0.21
same,promoter activity interaction Z-score,[1]; [19],-0.295 ± 0.39
same,promoter activity interaction Z-score,[1]; [20],-0.155 ± 0.22
same,promoter activity interaction Z-score,[1]; [21],1.08 ± 0.93
same,promoter activity interaction Z-score,[1]; [22],0.045 ± 0.16
same,promoter activity interaction Z-score,[1]; [23],-0.703 ± 0.75
same,promoter activity interaction Z-score,[2]; [8],-0.259 ± 0.22
same,promoter activity interaction Z-score,[2]; [9],-0.115 ± 0.2
same,promoter activity interaction Z-score,[2]; [10],-0.137 ± 0.032
same,promoter activity interaction Z-score,[2]; [11],-0.285 ± 0.24
same,promoter activity interaction Z-score,[2]; [12],0.0282 ± 0.023
same,promoter activity interaction Z-score,[2]; [13],-0.147 ± 0.33
same,promoter activity interaction Z-score,[2]; [14],-0.102 ± 0.11
same,promoter activity interaction Z-score,[2]; [15],-0.225 ± 0.29
same,promoter activity interaction Z-score,[2]; [16],-0.0179 ± 0.059
same,promoter activity interaction Z-score,[2]; [17],-0.0535 ± 0.27
same,promoter activity interaction Z-score,[2]; [18],-0.134 ± 0.096
same,promoter activity interaction Z-score,[2]; [19],-0.159 ± 0.072
same,promoter activity interaction Z-score,[2]; [20],-0.12 ± 0.057
same,promoter activity interaction Z-score,[2]; [21],-0.117 ± 0.15
same,promoter activity interaction Z-score,[2]; [22],-0.0506 ± 0.1
same,promoter activity interaction Z-score,[2]; [23],-0.145 ± 0.44
same,promoter activity interaction Z-score,[3]; [8],0.00552 ± 0.088
same,promoter activity interaction Z-score,[3]; [9],-0.146 ± 0.15
same,promoter activity interaction Z-score,[3]; [10],-0.0761 ± 0.045
same,promoter activity interaction Z-score,[3]; [11],-0.264 ± 0.15
same,promoter activity interaction Z-score,[3]; [12],0.13 ± 0.05
same,promoter activity interaction Z-score,[3]; [13],0.0167 ± 0.14
same,promoter activity interaction Z-score,[3]; [14],-0.0679 ± 0.059
same,promoter activity interaction Z-score,[3]; [15],-0.148 ± 0.27
same,promoter activity interaction Z-score,[3]; [16],-0.112 ± 0.27
same,promoter activity interaction Z-score,[3]; [17],-0.0842 ± 0.077
same,promoter activity interaction Z-score,[3]; [18],-0.0193 ± 0.093
same,promoter activity interaction Z-score,[3]; [19],-0.266 ± 0.18
same,promoter activity interaction Z-score,[3]; [20],-0.272 ± 0.16
same,promoter activity interaction Z-score,[3]; [21],-0.139 ± 0.059
same,promoter activity interaction Z-score,[3]; [22],-0.0211 ± 0.15
same,promoter activity interaction Z-score,[3]; [23],-0.639 ± 0.054
same,promoter activity interaction Z-score,[4]; [8],-0.0853 ± 0.096
same,promoter activity interaction Z-score,[4]; [9],0.15 ± 0.27
same,promoter activity interaction Z-score,[4]; [10],-0.247 ± 0.24
same,promoter activity interaction Z-score,[4]; [11],-0.152 ± 0.042
same,promoter activity interaction Z-score,[4]; [12],0.324 ± 0.3
same,promoter activity interaction Z-score,[4]; [13],-0.184 ± 0.32
same,promoter activity interaction Z-score,[4]; [14],0.0351 ± 0.21
same,promoter activity interaction Z-score,[4]; [15],0.0638 ± 0.27
same,promoter activity interaction Z-score,[4]; [16],0.0298 ± 0.29
same,promoter activity interaction Z-score,[4]; [17],0.086 ± 0.054
same,promoter activity interaction Z-score,[4]; [18],-0.035 ± 0.23
same,promoter activity interaction Z-score,[4]; [19],-0.0829 ± 0.38
same,promoter activity interaction Z-score,[4]; [20],0.489 ± 0.45
same,promoter activity interaction Z-score,[4]; [21],0.879 ± 0.27
same,promoter activity interaction Z-score,[4]; [22],1.38 ± 0.61
same,promoter activity interaction Z-score,[4]; [23],0.0824 ± 1.4
same,promoter activity interaction Z-score,[5]; [8],0.0506 ± 0.23
same,promoter activity interaction Z-score,[5]; [9],-0.0397 ± 0.005
same,promoter activity interaction Z-score,[5]; [10],0.283 ± 0.84
same,promoter activity interaction Z-score,[5]; [11],-0.0239 ± 0.021
same,promoter activity interaction Z-score,[5]; [12],0.564 ± 0.3
same,promoter activity interaction Z-score,[5]; [13],0.263 ± 0.19
same,promoter activity interaction Z-score,[5]; [14],0.443 ± 0.078
same,promoter activity interaction Z-score,[5]; [15],0.154 ± 0.23
same,promoter activity interaction Z-score,[5]; [16],0.0585 ± 0.068
same,promoter activity interaction Z-score,[5]; [17],0.404 ± 0.017
same,promoter activity interaction Z-score,[5]; [18],0.606 ± 0.011
same,promoter activity interaction Z-score,[5]; [19],0.00285 ± 0.0042
same,promoter activity interaction Z-score,[5]; [20],0.179 ± 0.51
same,promoter activity interaction Z-score,[5]; [21],0.636 ± 0.1
same,promoter activity interaction Z-score,[5]; [22],0.356 ± 0.1
same,promoter activity interaction Z-score,[5]; [23],-0.904 ± 1.2
same,promoter activity interaction Z-score,[6]; [8],-0.0446 ± 0.039
same,promoter activity interaction Z-score,[6]; [9],-0.141 ± 0.061
same,promoter activity interaction Z-score,[6]; [10],0.0401 ± 0.031
same,promoter activity interaction Z-score,[6]; [11],-0.0874 ± 0.14
same,promoter activity interaction Z-score,[6]; [12],0.017 ± 0.053
same,promoter activity interaction Z-score,[6]; [13],-0.00164 ± 0.038
same,promoter activity interaction Z-score,[6]; [14],0.126 ± 0.088
same,promoter activity interaction Z-score,[6]; [15],0.0907 ± 0.13
same,promoter activity interaction Z-score,[6]; [16],-0.0137 ± 0.014
same,promoter activity interaction Z-score,[6]; [17],-0.056 ± 0.022
same,promoter activity interaction Z-score,[6]; [18],-0.105 ± 0.013
same,promoter activity interaction Z-score,[6]; [19],-0.0509 ± 0.17
same,promoter activity interaction Z-score,[6]; [20],-0.122 ± 0.084
same,promoter activity interaction Z-score,[6]; [21],-0.184 ± 0.011
same,promoter activity interaction Z-score,[6]; [22],-0.0489 ± 0.12
same,promoter activity interaction Z-score,[6]; [23],-0.233 ± 0.7
same,promoter activity interaction Z-score,[7]; [8],0.0285 ± 0.87
same,promoter activity interaction Z-score,[7]; [9],-0.171 ± 0.024
same,promoter activity interaction Z-score,[7]; [10],-0.382 ± 0.53
same,promoter activity interaction Z-score,[7]; [11],0.0095 ± 1.5
same,promoter activity interaction Z-score,[7]; [12],0.334 ± 0.13
same,promoter activity interaction Z-score,[7]; [13],0.917 ± 0.67
same,promoter activity interaction Z-score,[7]; [14],0.279 ± 0.2
same,promoter activity interaction Z-score,[7]; [15],-0.332 ± 0.83
same,promoter activity interaction Z-score,[7]; [16],-0.441 ± 0.82
same,promoter activity interaction Z-score,[7]; [17],-0.635 ± 0.38
same,promoter activity interaction Z-score,[7]; [18],0.0967 ± 0.77
same,promoter activity interaction Z-score,[7]; [19],-0.574 ± 0.84
same,promoter activity interaction Z-score,[7]; [20],-0.552 ± 0.3
same,promoter activity interaction Z-score,[7]; [21],0.498 ± 0.032
same,promoter activity interaction Z-score,[7]; [22],0.489 ± 0.43
same,promoter activity interaction Z-score,[7]; [23],-0.895 ± 0.62
